Most compounds without a hit are left out; they make up all but 1.9% or so of the library.
Menin MLL FP TR: inhibitors of human menin-MLL interaction, mutant MLL peptide; O00255; Menin + Texas Red MLL mutant peptide, fluorescence polarization; Potency, µM (series often up to 61.6 µM), for inactives: at the top dose FP activity change, negative = inhibition, hits mostly inhibitors; 270,000 tested, 0.23% active; AID 1768; active = well fitted inhibition curve with a large enough effect in the polarisation, with a control signal flat, not every such curve was filed as active; inconclusive = small, poorly fitted or top-dose-only effect, or effect the other way, or a change in a side signal; inactive = no such curve, though single readings can be large or run the other way; the % refers to the polarisation; note: potency is the fitted concentration of half-maximal effect; % of control where 0% means no effect
Epigenetic reg: epigenetic control regulation, reporter derepression; murine LDR cells, GFP reporter derepression, 30 h; 280,000 tested, 0.2% active; Potency, µM (top dose mostly 53.9 µM), without a hit: top-dose GFP activation, hits mostly activators; note: potency is the fitted concentration of half-maximal effect; % of control where 0% means no effect; nearly all actives have a fitted effect of over 60% in size
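Murine LDR cells carrying a silenced, genomically integrated CMV-driven GFP reporter were exposed to compound for 30 hours at 37 C. After PBS washes, GFP-positive cells (20–120 um objects) were counted by laser-scanning microplate cytometry.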
CXXC DNA block: blocks binding of human MLL CXXC domain to DNA | MLL-CXXC / FITC-HOXA9 DNA fluorescence polarization | Potency, µM (top dose mostly 115 µM), for the others: at the highest dose activity change, negative = inhibition, most hits filed as inhibitors | Q03164 | 290,000 tested, 0.037% active; active = well fitted inhibition curve with a large enough effect in the polarisation, with a control signal flat, not every such curve was filed as active; inconclusive = small, poorly fitted or top-dose-only effect, or effect the other way, or a change in a side signal; inactive = no such curve, though single readings can be large or run the other way; the % refers to the polarisation; note: potency is the fitted concentration of half-maximal effect
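Purified MLL-CXXC (added from a 7 uM solution) was preincubated 5 min at ambient with pinned compounds in 50 mM Tris-HCl pH 7.5, 50 mM NaCl, 1 mM DTT, 0.05% BSA. Fluorescein-labeled HOX-A9 DNA (50 nM solution) followed, 30 min, then polarization read.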
PINK1 modulator: PINK1 expression modulation | Potency, µM (highest dose often 76.6 µM), without a hit: at the top dose activation (PINK1 increase), hits mostly activators | AID 624263 | 410,000 tested, 0.2% active | PINK1 immunofluorescence, high-content cytometry, 24 h; active = well fitted activation curve with a large enough effect; inconclusive = small, poorly fitted or top-dose-only effect; cell line not stated here; note: potency is the fitted concentration of half-maximal effect; % of control where 0% means no effect; nearly all actives have a fitted effect of over 65% in size
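A stable cell line was treated with compounds at 5 concentrations for 24 hours, with CCCP as control. PINK1 levels and mitochondrial localization were measured by immunofluorescence with mitochondrial, cell and nuclear markers after fixation, read by laser-scanning cytometry.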
ClpP mod: qHTS Assay for Activators of ClpP | ATP-dependent Clp protease proteolytic subunit (Bacillus subtilis (strain 168)), P80244 | purified B. subtilis ClpP, FRET peptide cleavage, 20 min | Potency, µM (titrated, usually from 57.5 µM), for inactives: at the highest dose activity change, negative = active | 340,000 tested, 1.9% active; active = well fitted falling curve with a large enough effect; inconclusive = small, poorly fitted or top-dose-only effect; inactive = no such curve, though single readings can be large or run the other way; note: potency is the fitted concentration of half-maximal effect; the source files actives as falling curves though it sought activators and does not explain the sign; nearly all actives have a fitted effect of over 65% in size
Target sequence (P80244 whole entry, looked up): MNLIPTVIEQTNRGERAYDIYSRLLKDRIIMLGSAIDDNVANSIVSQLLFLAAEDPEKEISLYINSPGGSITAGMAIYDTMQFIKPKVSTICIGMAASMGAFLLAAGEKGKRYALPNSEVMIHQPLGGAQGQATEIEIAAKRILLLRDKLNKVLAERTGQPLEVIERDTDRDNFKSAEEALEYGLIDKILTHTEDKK
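Purified B. subtilis ClpP, 10 microg/mL final in Tris/HCl pH8 with KCl, BSA, glycerol and Tween-20, cleaved an Abz/nitrotyrosine-quenched decapeptide. Fluorescence (ex 320, em 430) was read at 0 and 20 min at room temperature. Delta was normalized to 5.8 microM ADEP and DMSO/no-enzyme controls.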
Menin MLL FP FL: menin-MLL binding inhibition, fluorescein peptide; FP activity change, % at 61.4 µM; 290,000 tested, under 10 active; Fluorescence polarization, fluorescein-MLL peptide displacement from menin; active = well fitted curve in the direction sought with a large enough effect in the polarisation, not every such curve was filed as active; inconclusive = small, poorly fitted or top-dose-only effect, or effect the other way, or a change in a side signal; inactive = no such curve, though single readings can be large or run the other way; the % refers to the polarisation; note: % of control where 0% means no effect
MLL CXXC Fl: MLL CXXC-DNA interaction inhibition, fluorescein FP; shares compounds with CXXC DNA block; MLL CXXC-DNA binding, fluorescein FP; Potency, µM (doses to about 345 µM), inactives show at the top dose activity change, negative = inhibition, most hits filed as inhibitors; 200 tested, 70% active; AID 624160; note: potency is the fitted concentration of half-maximal effect; nearly all actives have a fitted effect of over 80% in size
MLL CXXC FP-TR: inhibitors of human MLL CXXC domain-DNA interaction, Texas Red format. AID 624161. MLL CXXC-DNA binding, Texas Red fluorescence polarization. 200 tested, 40% active. Potency, µM (highest dose often 345 µM), for inactives: top-dose activity change, negative = inhibition, most hits filed as inhibitors. shares compounds with CXXC DNA block; note: potency is the fitted concentration of half-maximal effect; % is set by controls: 0 for no effect and ±100 for the full control effect; nearly all actives have a fitted effect of over 75% in size
MLL CXXC HTRF: disrupts human MLL CXXC domain binding to DNA by HTRF; shares compounds with CXXC DNA block; MLL CXXC-DNA binding, HTRF, biochemical; Potency, µM (doses to about 172 µM), for inactives: top-dose activity change, negative = inhibition, most hits filed as inhibitors; 210 tested, 30% active; AID 624162; note: % is set by controls: 0 for no effect and ±100 for the full control effect; nearly all actives have a fitted effect of over 80% in size
ClpP validation: inhibits B. subtilis ClpP protease, hit validation. shares compounds with ClpP mod. purified B. subtilis ClpP, FRET-FV substrate cleavage, 20 min. Potency, µM (doses to about 57.5 µM), inactives show at the top dose activity change, negative = inhibition, most hits filed as inhibitors. 470 tested, 40% active; note: potency is the fitted concentration of half-maximal effect; % is set by controls: 0 for no effect and ±100 for the full control effect; nearly all actives have a fitted effect of over 70% in size
* = called active by the depositor; ? = inconclusive; . = no result given; [ ] = dose if it differs, or a comment. Unless noted, calls come from the whole dose curve; as a rule, active = well fitted curve in the direction sought with a large enough effect; inconclusive = small, poorly fitted or top-dose-only effect, or another doubt; inactive = no such curve, though single readings can be large; an effect the other way counts as inactive or inconclusive.

SMILES | Menin MLL FP TR | Epigenetic reg | CXXC DNA block | PINK1 modulator | ClpP mod | Menin MLL FP FL | MLL CXXC Fl | MLL CXXC FP-TR | MLL CXXC HTRF | others
CCC(CO)NC(=O)[C@@H]1C=C2c3cccc4[nH]cc(c34)C[C@H]2N(C)C1 (some centres undefined) | -17.4% | -1.2% | 35.5µM* | . | . | ? | 159µM* | ? | 24.3%
COc1cccc2c1C(=O)c1c(O)c3c(c(O)c1C2=O)C[C@@](O)(C(=O)CO)C[C@@H]3O[C@H]1C[C@H](N)[C@H](OC2CCCCO2)[C@H](C)O1 (some centres undefined) | ? | . | 63.1µM* | -1.0% | -0.6% | ? | 35.6µM* | 44.8µM* | -32.9%
CCCCCn1c(N)c(C(=O)NCCN2CCOCC2)c2nc3ccccc3nc21 | -3.5% | -1.0% | -8.2% | -0.8% | 8.91µM* | 6.8 | . | . | . | ClpP validation=24.3µM*
O=C(O)c1ccccc1-c1c2cc(Br)c(=O)cc-2oc2[c]([Hg])c(O)c(Br)cc12 | ? | ? | ? | . | . | ? | 0.762µM* | 135.6%[154 µM] | 23.2µM*
O=C(Nc1cccc(C(=O)Nc2cc(C(=O)Nc3ccc([S+](=O)([O-])[O-])c4cc([S+](=O)([O-])[O-])cc(SOOO)c34)ccc2F)c1)Nc1cccc(C(=O)Nc2cc(C(=O)Nc3ccc([S+](=O)([O-])[O-])c4cc([S+](=O)([O-])[O-])cc([S+](=O)([O-])[O-])c34)ccc2F)c1 | 17.5% | . | . | . | . | 2.1 | . | . | .
Cc1ccc2c(c1)cc(C(=O)Nc1ccccc1C)n2C | . | 1.6% | . | 6.7% | 34.2% | . | . | . | . | ClpP validation=?
Cc1cc(/C=C/c2cccc3sc(C)[n+](CCCCI)c23)ccc1N(CCCl)CCCl | . | . | . | 3.2% | 2.2% | . | . | . | .
O=C1/C(=C/c2ccc(N(CCCl)CCCl)cc2)Cc2ccccc21 | . | . | . | . | -1.2% | . | . | . | .
CCCCn1c(N)c(C(=O)OCC2CCCO2)c2nc3ccccc3nc21 (centres undefined) | ? | 1.1% | 11.1% | ? | ? | 1.8 | . | . | .
Cc1cc(NC(=O)CSc2nc3c([nH]c4ccccc43)c(=O)n2-c2ccc(Cl)cc2)no1 | . | 4.2% | . | -0.2% | 37.0% | . | . | . | . | ClpP validation=-18.6%
Cc1cc(/C=C2\C(=O)NC(=O)N(c3ccc(Br)cc3)C2=O)c(C)n1-c1cc(C(=O)O)cc(C(=O)O)c1 | 20.6% | . | 7.94µM* | 1.2% | -3.5% | 23.8 | 17.9µM* | 40µM* | 38.5µM*
NC(Cc1ccc(Oc2cc(I)c(O)c(I)c2)c(I)c1)C(=O)O (centres undefined) | ? | . | -7.0% | . | . | 6.3 | . | . | .
CCN(CC)CCSc1nc2ccccc2c(=O)n1-c1ccc(Cl)cc1 | . | -1.6% | . | 1.5% | 1.2% | . | . | . | .
CCOC(=O)CCN(SN(C)C(=O)Oc1cccc2c1OC(C)(C)C2)C(C)C | -11.7% | . | . | . | . | -3.4 | . | . | .
Cc1cc(/C=C2\C(=O)NC(=O)N(c3cccc(F)c3)C2=O)c(C)n1-c1cc(C(=O)O)cc(C(=O)O)c1 | 3.6% | -0.3% | 15.8µM* | 0.7% | . | 3.9 | 89.5µM* | ? | 122µM*
Nc1c(C(=O)NCc2ccco2)c2nc3ccccc3nc2n1CCN1CCOCC1 | 0.2% | -2.5% | -3.8% | -23.4%[38.3 µM] | 10µM* | 1.5 | . | . | . | ClpP validation=21.7µM*
CSC[C@H](NC(=O)COc1cc2c(c3oc(=O)c(C)c(C)c13)CCC(C)(C)O2)C(=O)O | -6.0% | . | ? | -2.7% | 28.2µM* | 1.3 | ? | ? | 15.8%
Nc1c(C(=O)OC2CCCCC2)c2nc3ccccc3nc2n1CC1CCCO1 (centres undefined) | -8.4% | -1.0% | -8.3% | 4.0%[38.3 µM] | 44.8% | 0.9 | . | . | . | ClpP validation=?
O=C1NC(=O)N(c2ccc3c(c2)OCO3)C(=O)/C1=C\c1ccc(-c2ccccc2C(=O)O)o1 | . | 2.2% | 14.1µM* | 1.9% | . | 23.5 | 14.2µM* | 44.8µM* | 19.3µM*
CN1C[C@@H](CO)C=C2c3cccc4[nH]cc(c34)CC21 (some centres undefined) | 1.1% | 4.8% | . | . | . | ? | . | . | .
Cc1cc(OCC(=O)N[C@@H](Cc2ccccc2)C(=O)O)c2c3c(c(=O)oc2c1)CCCC3 | 3.5% | . | -26.1% | 0.7% | 5.0% | -0.6 | . | . | .
O=C1NC(=O)N(c2ccc3c(c2)OCO3)C(=O)/C1=C/c1ccc(N2CCCCC2)o1 | -7.4% | 7.4% | ? | 0.6% | -1.8% | ? | . | . | .
